Test systems include RPMI-8226 leukemia; OVCAR-8 ovarian; OVCAR-5 ovarian; OVCAR-4 ovarian; IGROV1 ovarian; OVCAR-3 ovarian; HS 578T breast; NCI/ADR-RES ovarian; T-47D breast.
Common to all, as to assay: NCI-60 one-dose screen, 48 h (100 = growth as untreated, 0 = no growth, -100 = all killed)
Conditions in all cases: 10 µM unless noted

The panel holds about 83,000 compounds, 20% with a hit somewhere; the sample as a whole holds those more often.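 Single-concentration screen, 48 h exposure, 96-well plates. Endpoint: percent growth. Below 10 = active.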 Values without a mark were called inactive. Active and inactive are the calls of the source.

On to `NC(CCc1nc2ccccc2c(=O)[nH]1)C(=O)O` (centres undefined), for which the growth was 101% in the assay on RPMI-8226 leukemia; 104% in the assay with OVCAR-8 ovarian; 105% in the assay on OVCAR-5 ovarian; 103% in the assay with OVCAR-4 ovarian; 99.1% in the assay with IGROV1 ovarian; 119% in the assay with OVCAR-3 ovarian. Also, the growth in the assay with HS 578T breast is 102%; in the assay on NCI/ADR-RES ovarian, 110%; with T-47D breast, 108%.

Regarding `CC1(O)COCCCCOc2c(CN)cccc2NC(=O)c2nc(cnc2N)-c2ccc(cc2)S(=O)(=O)C(C)(C)C1` (centres undefined), the growth with RPMI-8226 leukemia was -36.8% (active); in the assay on OVCAR-8 ovarian, -22.8% (active); in the assay with OVCAR-5 ovarian, 3.73% (active); in the assay on OVCAR-4 ovarian it was -70.2% (active); in the assay with IGROV1 ovarian it was -57.3% (active); in the assay with OVCAR-3 ovarian it was -77.2% (active). Besides, the growth in the assay on HS 578T breast is -53.2% (active); in the assay with NCI/ADR-RES ovarian it was 48.5%; with T-47D breast, -19.8% (active).

With `O=C(/C=C/c1ccc(F)cc1)c1ccc(Nc2nc(NCCO)nc(Nc3ccc(Cl)cc3)n2)cc1`, the growth in the assay with RPMI-8226 leukemia was 1.78% (active); with OVCAR-8 ovarian, 78.4%; in the assay on OVCAR-5 ovarian, 96.8%; in the assay with OVCAR-4 ovarian, 78.6%; with IGROV1 ovarian, 96.4%; in the assay on OVCAR-3 ovarian, 77%. Moreover, the growth in the assay on HS 578T breast is 86.8%; with NCI/ADR-RES ovarian, 87.2%.

For the compound `Cc1ccc2cccc(Oc3ccc(Nc4ncnc5onc(-c6ccccc6)c45)cc3)c2n1`, the growth in the assay on RPMI-8226 leukemia was 111%; with OVCAR-8 ovarian, 91%; with OVCAR-5 ovarian, 94.6%; with OVCAR-4 ovarian it was 71.9%; in the assay with IGROV1 ovarian, 77.2%; in the assay with OVCAR-3 ovarian it was 93.8%. Besides, the growth is 89.4% in the assay on HS 578T breast, 87.3% in the assay with NCI/ADR-RES ovarian and 65.2% in the assay with T-47D breast.

With `O=Cc1c(OCc2cnnn2CC(=O)Nc2ccc(Cl)cc2)ccc2ccccc12`, the growth was 105% in the assay with RPMI-8226 leukemia; 99.2% with OVCAR-8 ovarian; 94.8% in the assay on OVCAR-5 ovarian; 100% in the assay on OVCAR-4 ovarian; 96% in the assay with IGROV1 ovarian; 103% in the assay with OVCAR-3 ovarian. Moreover, the growth in the assay on HS 578T breast is 101%; in the assay with NCI/ADR-RES ovarian, 102%; in the assay on T-47D breast, 104%.

Take `Nc1nc(-c2cnccn2)nn1-c1nc2ccccc2s1`: the growth in the assay with RPMI-8226 leukemia was 82%; in the assay on OVCAR-8 ovarian, 99.9%; in the assay on OVCAR-5 ovarian, 104%; in the assay on OVCAR-4 ovarian, 97.7%; in the assay on IGROV1 ovarian, 100%; with OVCAR-3 ovarian it was 108%. In addition, the growth with HS 578T breast is 99.3%; in the assay with NCI/ADR-RES ovarian, 101%; in the assay with T-47D breast, 96.9%.

Turning to `O=C(c1nc2ccccc2[nH]1)C1C(c2ccc([N+](=O)[O-])cc2)C2CC3CCCCC3N2[C@@]12C(=O)Nc1cc(Cl)ccc12` (some centres undefined), the growth with RPMI-8226 leukemia was 6.29% (active); with OVCAR-8 ovarian, 35%; in the assay with OVCAR-5 ovarian it was 46.3%; with OVCAR-4 ovarian, 20.6%; with IGROV1 ovarian, 24.9%; in the assay on OVCAR-3 ovarian, 29.6%. Also, the results for the growth in the assay with HS 578T breast, in the assay on NCI/ADR-RES ovarian and in the assay with T-47D breast were 54.6%, 29.2% and 28.8%, respectively.

On to `Cn1c(/C=C(\C#N)c2cccc(C(F)(F)F)c2)nc2c(N3CCOCC3)nc(Cl)nc21`, for which the growth was -23.4% (active) in the assay with RPMI-8226 leukemia; 7.88% (active) in the assay with OVCAR-8 ovarian; -53.7% (active) in the assay with OVCAR-5 ovarian; -56.4% (active) with OVCAR-4 ovarian; -27.7% (active) in the assay on IGROV1 ovarian; -85% (active) with OVCAR-3 ovarian. For the same compound, the growth with HS 578T breast is -12% (active); with NCI/ADR-RES ovarian, 20.1%; with T-47D breast, -36.6% (active).

Consider `COc1ccc2c(c1)C=C1CSCC3=Cc4cc(OC)ccc4OC13O2`, for which the growth with RPMI-8226 leukemia is 19.5%; with OVCAR-8 ovarian, 25.4%; with OVCAR-5 ovarian, 41.1%; in the assay with OVCAR-4 ovarian it was 47.8%; in the assay on IGROV1 ovarian, 31.6%; in the assay on OVCAR-3 ovarian, -6.42% (active). For the same compound, the growth is -0.917% (active) in the assay on HS 578T breast and -1.58% (active) with NCI/ADR-RES ovarian.

On to `CNC(=O)c1cc(Oc2ccc(CC(=O)Nc3cc(C(C)(C)C)cn3C)cc2)ccn1`, for which the growth is 53.1% in the assay with RPMI-8226 leukemia; 65.2% in the assay on OVCAR-8 ovarian; 116% in the assay on OVCAR-5 ovarian; 48.9% in the assay with OVCAR-4 ovarian; 67% with IGROV1 ovarian; 81.6% with OVCAR-3 ovarian. The results for the growth with HS 578T breast, in the assay on NCI/ADR-RES ovarian and with T-47D breast were 86.9%, 72.4% and 48.9%, respectively.

Take `COc1cc(/C=C2\CN(C)C/C(=C\c3cc(CN4CCOCC4)c(O)c(OC)c3)C2=O)cc(CN2CCOCC2)c1O`: the growth in the assay on RPMI-8226 leukemia is 47.7%; in the assay with OVCAR-8 ovarian, 20.1%; with OVCAR-5 ovarian it was 88.7%; in the assay with OVCAR-4 ovarian it was 58.9%; with IGROV1 ovarian, 57.8%; in the assay on OVCAR-3 ovarian, 22.2%. Moreover, the growth in the assay with HS 578T breast is 83.1%; in the assay on NCI/ADR-RES ovarian it was 94.7%; with T-47D breast, 84.5%.

Take `O=C(NCc1ccccc1)C1CN(c2ccc(Cl)cc2)N(c2ccc(Cl)cc2)C1=O` (centres undefined): the growth in the assay with RPMI-8226 leukemia is 85.5%; with OVCAR-8 ovarian it was 86.5%; in the assay with OVCAR-5 ovarian, 95.2%; in the assay with OVCAR-4 ovarian, 88.3%; in the assay with IGROV1 ovarian it was 92.1%; with OVCAR-3 ovarian it was 51.7%. The growth is 74.7% in the assay on HS 578T breast, 69.9% in the assay with NCI/ADR-RES ovarian and 63.9% with T-47D breast.

As to `COC(=O)[C@H](NC(=O)C1(C)CCC[C@]2(C)[C@H]3C[C@H]4C(C(C)C)=C[C@]3(CC[C@@H]12)[C@@H]1C(=O)CCC(=O)[C@@H]14)C(C)C` (some centres undefined), the growth with RPMI-8226 leukemia is 103%; in the assay with OVCAR-8 ovarian, 101%; in the assay on OVCAR-5 ovarian, 98.7%; in the assay with OVCAR-4 ovarian, 94.5%; in the assay with IGROV1 ovarian, 91.9%; in the assay on OVCAR-3 ovarian, 109%. Besides, the growth in the assay with HS 578T breast is 92.9%; in the assay with NCI/ADR-RES ovarian, 96.1%; in the assay on T-47D breast it was 94.2%.

Take `O=c1c(-c2nc3ccccc3[nH]2)cc2ccccc2n1Cc1cn(Cc2ccc(N3CCOCC3)cc2)nn1`: the growth in the assay with RPMI-8226 leukemia was 80.4%; with OVCAR-8 ovarian it was 37.4%; in the assay on OVCAR-5 ovarian, 77.3%; in the assay on OVCAR-4 ovarian, 6.82% (active); in the assay with IGROV1 ovarian, 40%; with OVCAR-3 ovarian, 83.5%. In addition, the values for the growth with HS 578T breast, with NCI/ADR-RES ovarian and with T-47D breast were 74.7%, 68.8% and 71.4%, respectively.
